16 compounds from PubChem BioAssay (NCI) can be followed below.

Molecules are shown by their SMILES. About 83,000 compounds went through this panel and 20% of them were active in at least one assay; those are over-represented in the sample as a whole.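 Step 1: grow cells in 96-well plates. Step 2: add test compound at a single concentration. Step 3: incubate 48 h. Step 4: record percent growth.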 Values without a mark were called inactive. Calls of active or inactive are those of the source. The calls were made as follows: active = growth percent below 10; inactive = the rest.

Assay in all cases: NCI-60 one-dose screen, 48 h (100 = growth as untreated, 0 = no growth, -100 = all killed)
Holding throughout (settings): 10 µM unless noted

Test [1] relates to RPMI-8226 leukemia.
The test system of test [2] is OVCAR-8 ovarian.
For test [3], the system named is OVCAR-5 ovarian.
Test [4] relates to OVCAR-4 ovarian.
Test [5] has as its system SK-OV-3 ovarian.
In test [6] the test system is IGROV1 ovarian.
Test [7] concerns OVCAR-3 ovarian.
Test [8] has as its system HS 578T breast.
The test system of test [9] is NCI/ADR-RES ovarian.
Test [10] concerns SR leukemia.

Regarding `CCCCCC1CCCCN1C(=O)OCC` (stereo not drawn), the growth was 103% in test [1]; 107% in test [2]; 94.7% in test [3]; 105% in test [4]; 98.5% in test [5]; 104% in test [6]. The growth is 109% in [7], 110% in test [8] and 111% in test [9].

On to `Cn1cc(-c2nc(-c3c[nH]c4ncccc34)cs2)c2cc(Cl)ccc21`, for which the growth is 34.2% in test [1]; 63.2% in test [2]; 60.3% in test [3]; 71.7% in test [5]; 46.3% in [6]; 69.9% in test [7]. In addition, the growth in [8] is 61.6%; in test [9], 44.7%.

Take `CCCC1CCCCN1C(=O)OCC(C)C` (stereo not drawn): the growth is 108% in test [1]; 105% in test [2]; 102% in test [3]; 113% in [4]; 110% in test [5]; 101% in test [6]. Further, the growth was 102% in test [8] and 137% in test [9].

`N=C(N)c1ccc(S(N)(=O)=O)cc1`: the growth in [1] is 128%; in test [2], 100%; in test [3] it was 88.2%; in [4], 102%; in test [5], 115%; in test [6] it was 110%. Besides, the values for the growth in test [7] and in [9] were 113% and 97.5%, respectively.

Regarding `Cc1oc(-c2ccccc2Cl)cc1C(=O)Nc1ccc(S(N)(=O)=O)cc1`, the growth in test [10] was 101%; in [2], 98.1%; in [3], 102%; in test [4] it was 96.8%; in test [5], 98.5%; in test [6], 113%. Further, the growth in [7] is 117%; in [8], 101%; in test [9] it was 102%.

As for `Cn1cccc1/C=C1/SC(=S)N(CCc2ccc(O)cc2)C1=O`, the growth is 24.1% in test [10]; 67.1% in test [2]; 95.9% in test [3]; 89.4% in test [4]; 83.5% in [5]; 45.7% in test [6]. Besides, the growth is 39.4% in test [7], 67.7% in test [8] and 16.3% in test [9].

With `CCCCCCCN(CCCCCCC)C(=N)c1ccnc2ccccc12`, the growth in test [10] was -44.5% (active); in test [2], -40.8% (active); in test [3], 34.7%; in [4] it was 5.2% (active); in test [5], 36.8%; in [6], 4.57% (active). Further, the growth in test [7] was -41.8% (active); in test [8] it was -43.6% (active); in test [9], -52.5% (active).

Regarding `COc1ccc(CCN2C(=O)C(C)(C)SC2=S)cc1OC`, the growth is 103% in test [10]; 102% in [2]; 104% in test [3]; 96.6% in test [4]; 108% in test [5]; 94.4% in test [6]. Also, the growth in test [8] was 107%; in test [9], 100%.

On to `c1ccc2c(-c3nc(-c4c[nH]c5ncccc45)cs3)c[nH]c2c1`, for which the growth in test [1] was 76.7%; in test [2], 98.4%; in test [3], 119%; in test [5] it was 88.6%; in [6] it was 59.3%; in test [7], 102%. Besides, the growth is 110% in test [8] and 107% in [9].

With `OCC(CO)(CCl)CCl`, the growth was 95.6% in test [10]; 101% in test [2]; 98.1% in [3]; 109% in test [4]; 88.5% in [5]; 109% in test [6]. For the same compound, the growth in test [8] was 105%; in test [9] it was 99%.

With `O=P(O)(c1ccccc1)c1ccccc1I`, the growth is 88.8% in [10]; 98.2% in [2]; 103% in test [3]; 102% in test [4]; 86.8% in test [5]; 96.2% in test [6]. For the same compound, the growth in test [8] is 97%; in test [9], 98.8%.

On to `OCC1OC(n2cnc3c(Cl)ncnc32)CC1O` (stereo not drawn), for which the growth in test [1] is 98.3%; in [2], 104%; in test [3] it was 101%; in test [4], 120%; in test [5], 104%; in test [6], 98.9%. Also, the values for the growth in test [7], in test [8] and in test [9] were 115%, 108% and 118%, respectively.

On to `COc1ccc2c(c1)c(-c1nc(-c3c[nH]c4ncccc34)cs1)cn2C`, for which the growth in [1] was 44.3%; in [2] it was 80.8%; in test [3] it was 55%; in [5] it was 63.9%; in [6] it was 59.8%; in test [7], 103%. Besides, the growth in [8] is 77.2%.

Regarding `Cn1cc(-c2nc(-c3c[nH]c4ncccc34)cs2)c2cc(Br)ccc21`, the growth was 72.6% in test [1]; 104% in [2]; 82.9% in [3]; 91.9% in test [5]; 76% in test [6]; 118% in [7]. The growth was 98% in test [8] and 75% in [9].

Turning to `O=c1[nH]c(=S)[nH]c2nc[nH]c12`, the growth in [1] was 99.2%; in test [2], 95.2%; in test [3], 90.5%; in test [4], 107%; in test [5], 112%; in test [6] it was 105%. Besides, the growth is 115% in test [7] and 95.1% in test [9].

As for `Cc1ccc(NC2CC(=O)N(c3c(C)cc(C)cc3C)C2=O)c(C)c1` (stereo not drawn), the growth in test [10] was 95.3%; in [2], 107%; in test [3] it was 104%; in [4], 98.6%; in test [5] it was 121%; in test [6], 93.9%. The figures for the growth in test [7], in test [8] and in [9] were 115%, 104% and 106%, respectively.
